# Source: PubChem BioAssay (NCATS)
# Records with an inconclusive call do not appear. A call without a number means that no potency is given here. Values without a mark were called inactive. Activity calls are given as the source filed them. Calls come from the whole dose curve; as a rule, active = well fitted curve in the direction sought with a large enough effect; inconclusive = small, poorly fitted or top-dose-only effect, or another doubt; inactive = no such curve, though single readings can be large; an effect the other way counts as inactive or inconclusive.
# Key:
# [1] = BET inhibitor-based combinations targeting novel dependencies in MECOM-rearranged (r) AML: SET-2 cell line (AID 2202231); details: SET-2 AML cells viability, CellTiter-Glo luminescence, 48 h; viability: active compounds read low, concentration not given here; note: nearly all actives have a fitted effect of over 35% in size; note: potency is the fitted concentration of half-maximal effect
# In short: (§1)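 A 48 hr incubation preceded viability reading by CellTiter-Glo, with 15 min room-temperature development. Dose series had 11 points; normalization used DMSO and empty wells; AUC was computed and mean-centered per line as Z-AUC.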
# [2] = BET inhibitor-based combinations targeting novel dependencies in MECOM-rearranged (r) AML: OCI-AML3 cell line (AID 2202232); details: Potency: OCI-AML3 viability; note: nearly all actives have a fitted effect of over 35% in size; note: potency is the fitted concentration of half-maximal effect
# In short: as §1
# [3] = BET inhibitor-based combinations targeting novel dependencies in MECOM-rearranged (r) AML: HNT-34 cell line (AID 2202234); note: nearly all actives have a fitted effect of over 35% in size; note: potency is the fitted concentration of half-maximal effect
# In short: (§2)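 Each compound is tested in an 11-point concentration series against 500 seeded cells/well for 48 hr. The luminescent viability signal is normalized to DMSO and blank wells, then reduced to AUC and a cell-line-centred Z-AUC.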
# [4] = BET inhibitor-based combinations targeting novel dependencies in MECOM-rearranged (r) AML: UCSD-AML1 cell line (AID 2202235); note: series mostly up to about 46 µM; nearly all actives have a fitted effect of over 40% in size
# In short: as §2
# [5] = BET inhibitor-based combinations targeting novel dependencies in MECOM-rearranged (r) AML: AML-194 cell line (AID 2202237; note: nearly all actives have a fitted effect of over 40% in size)
# In short: as §1
# [6] = BET inhibitor-based combinations targeting novel dependencies in MECOM-rearranged (r) AML: AML-191 cell line (AID 2202236; note: nearly all actives have a fitted effect of over 35% in size; note: potency is the fitted concentration of half-maximal effect)
# In short: as §1
# [7] = BET inhibitor-based combinations targeting novel dependencies in MECOM-rearranged (r) AML: MV-4-11 cell line (AID 2202233); note: potency is the fitted concentration of half-maximal effect; nearly all actives have a fitted effect of over 45% in size
# In short: as §2
structure (smiles),measurement,setting,value
O=C(Nc1cnn2ccc(N3CCC[C@@H]3c3cc(F)ccc3F)nc12)N1CC[C@H](O)C1,viability,[1],98.9%
same,Potency,[2],inactive
same,Potency,[3],inactive
same,Potency,[4],inactive
C[C@@H](C(=O)Nc1ccc(Cl)cc1)C1CCC(c2ccnc3ccc(F)cc23)CC1 (some centres undefined),Potency,[1],16.6 µM (active)
same,Potency,[2],inactive
same,Potency,[4],inactive
same,Potency,[5],inactive
CC(C)C[C@H](NC(=O)[C@H](Cc1ccccc1)NC(=O)OCc1ccccc1)C(=O)C=O,viability,[1],114%
same,Potency,[2],inactive
same,Potency,[6],26.3 µM (active)
same,Potency,[5],inactive
O=S(=O)(NCCNC/C=C/c1ccc(Br)cc1)c1cccc2cnccc12,Potency,[1],14.8 µM (active)
same,Potency,[7],14.8 µM (active)
O=C(Nc1cccc(C(F)(F)F)c1)c1cccc2cc(Oc3cc(CO)ncn3)ccc12,viability,[1],103%
same,Potency,[2],inactive
same,Potency,[4],inactive
same,Potency,[6],inactive
same,Potency,[5],inactive
COc1cccc2c1C(=O)c1c(O)c3c(c(O)c1C2=O)C[C@@](O)(C(C)=O)C[C@@H]3O[C@H]1C[C@H](N)[C@H](O)[C@H](C)O1,Potency,[1],0.59 µM (active)
same,Potency,[2],0.0934 µM (active)
same,Potency,[6],0.186 µM (active)
CNCCN(C)Cc1cn[nH]c1-c1ccc(OC2CC(OCCC3CCOCC3)C2)cc1 (centres undefined),viability,[1],95.3%
same,Potency,[7],20.9 µM (active)
same,Potency,[3],18.6 µM (active)
Cc1ccc(C2=Nc3ccc(Cl)cc3OC2)cc1,Potency,[1],8.33 µM (active)
same,Potency,[2],10.5 µM (active)
same,Potency,[4],inactive
same,Potency,[6],inactive
same,Potency,[5],inactive
CN[C@@H](C)C(=O)N[C@@H]1C(=O)N(Cc2c(C)ccc3ccccc23)c2ccc(C#N)cc2N(C(C)=O)[C@H]1C,viability,[1],102%
same,Potency,[2],inactive
same,Potency,[4],inactive
same,Potency,[5],inactive
